Out of some 69,000 compounds screened, about 8,600 (12%) showed an effect of 50% or more. The sample as a whole holds a higher share of strong results than the screen did.
System: Plasmodium berghei
Experiment: Screen against P. berghei liver stage (PbLuc), transformed with Luciferase, at 10uM
Format: functional, HepG2
Conditions: tested at 10 uM

| SMILES | INHIBITION [%] |
| --- | --- |
| CCc1n[nH]c(C2CN(C(=O)c3ccc4c(c3)CCC4)CCO2)n1 (stereo unspecified) | -12.1 |
| Cn1c(=O)oc2cc(Nc3ncc(C#N)cc3Cl)ccc21 | 58.9 |
| O=C(c1ccc(Cl)cc1)N1CCn2c(nn(-c3cccc(Cl)c3)c2=O)C1 | 54 |
| O=C1CC2(CCN(c3nncs3)C2)CN1c1cncnc1 (stereo unspecified) | 15.4 |
| O=c1[nH]c(N2CC(O)C2)nc2c1cnn2-c1ccccc1 | 17.1 |
| NC(=O)C1CCN(c2nc3nccc(-c4ccccn4)c3c(=O)[nH]2)CC1 | 2.37 |
| CCc1n[nH]c(C2CN(C(=O)CCCn3cccn3)CCO2)n1 (stereo unspecified) | 56.1 |
| O=C(Cn1cc(I)cn1)Nc1cccnc1 | 4.74 |
| CCc1nccn1C1CCCN(C(=O)c2csc(NC(C)=O)n2)C1 (stereo unspecified) | 20.1 |
| COc1ccccc1CN1CC[C@H]2[C@@H](C1)[C@H](c1ccsc1)CN2C(C)=O | 24.8 |
| COCc1cncc2c1CCN(C(=O)c1ccc(C#N)cc1)C2 | 5.89 |
| CS(=O)(=O)CCC(=O)Nc1cnn(-c2ccccc2Cl)c1 | 43.7 |
| CN1CCN(C)C2(CCN(Cc3ccsc3)CC2)C1=O | 5.04 |
| Cc1cccc(Nc2nccnc2C2CCCN(CC(=O)N(C)C)C2)n1 (stereo unspecified) | 36.7 |
| CS(=O)(=O)CCC(=O)NC1(c2cccc(Br)c2)CC1 | 5.14 |
| CN(C)C(=O)CN1CCC2(CCCN(Cc3cccs3)C2)C1=O (stereo unspecified) | 8.6 |
| Cc1cc2cc(CNC3CCN(CC(=O)N(C)C)CC3)oc2cc1C | 53.9 |
| Cc1cc(N2CCC(Cc3ccncc3)C2)ncn1 (stereo unspecified) | -2.09 |
| O=C(Nc1ccccc1F)C1=NOC2(CCNCC2)C1 | -18.5 |
| CC(=O)N1CCCC(Cc2cncc(Br)c2)C1 (stereo unspecified) | 44.1 |
| O=C1CCCN1Cc1ncn2c1CN(C(=O)NC1CCCC1)CCC2 | -56.2 |
| CN(Cc1cn2c(n1)CN(C1CCOC1)CC2)Cc1ccco1 (stereo unspecified) | 10 |
| O=C(O)c1cc(-c2cn[nH]c2)cc(S(=O)(=O)N2CCSCC2)c1 | -4.927 |
| CC(CN1CCCC1=O)NC(=O)c1cc(=O)[nH]c2ccc(Cl)cc12 (stereo unspecified) | 35.4 |

| SMILES | INHIBITION [%] |
| --- | --- |
| COc1ccc(Oc2nccnc2C2CCN(C(C)=O)CC2)cc1 | 58.1 |
| CC(C)N(C)Cc1nnc2n1CCN(CC1CC1)CC2 | 20.1 |
| Cc1ncsc1CN1C[C@@H](OCC(=O)N(C)C)[C@H]2OCCC[C@H]21 | -31.3 |
| NCCn1cc(C(=O)NCc2ccccc2Cn2cccn2)nn1 | 29.4 |
| CN(CCN1CCOCC1)C(=O)CCCc1ccccc1 | -57.6 |
| CS(=O)(=O)N1CCCC1c1cccc(Nc2nccs2)n1 (stereo unspecified) | -17.7 |
| O=C(O)c1ccnc(-c2ccnc(N3CCC4(CCO4)CC3)n2)c1 | 40.2 |
| Cc1cc(Nc2cnccn2)cc(C2CCCNC2)n1 (stereo unspecified) | 19.5 |
| CN1CCOC(CNCc2csc(C3CCCCC3)n2)C1 (stereo unspecified) | 13.6 |
| O=C(c1cnc(O)cn1)N1CCC(CN2CCOCC2)CC1 | -30.3 |
| CCN1C(=O)CCC12CCC(NC(=O)c1ccncc1F)CC2 (stereo unspecified) | 38.3 |
| COc1ccc(F)cc1C(=O)N(C)Cc1cc(C)on1 | 35.7 |
| NC(=O)CN1CCCC1c1csc(Nc2cnccn2)n1 (stereo unspecified) | 51.5 |
| Cc1ccc(C(=O)NCC(O)c2ccc(Cl)s2)c(=O)[nH]1 (stereo unspecified) | 37.2 |
| COCCN1CCN(Cc2c(C)noc2C)Cc2cccnc21 | 36.9 |
| Cc1nc(CN2CCCN(C(=O)c3ccn(C)c(=O)c3)CC2)cs1 | -12.2 |
| O=C(NCCN1CCCC1)c1cc2c(s1)CCN2c1ncccn1 | 61.1 |
| Cc1cc(C(=O)N2CCC(O)(Cn3ccc4ccncc43)CC2)on1 | 12.8 |
| O=C1C[C@H]2[C@@H](CCN2C(=O)Cc2cccs2)N1Cc1ccncc1 | 37.1 |
| CO[C@@H]1CO[C@@]2(CCN(C(=O)COc3ccccc3C)C2)C1 | 71 |
| CSCC(CCO)NC(=O)Nc1cc(Br)ccc1C (stereo unspecified) | -4.94 |
| CN1CCN([C@@H]2CCN(C3CCOCC3)[C@H]2Cc2cnn(C)c2)CC1 | -8.85 |
| Cc1cc(C)c2cc(CNCc3cccnc3)c3nn(C)c(=O)n3c2c1 | 50.1 |
| CC(c1ccccn1)N(C)Cc1ccc(-n2ccnc2)cc1 (stereo unspecified) | 37.6 |

| SMILES | INHIBITION [%] |
| --- | --- |
| CCOC(=O)N1CCC(Nc2cc(CC)nc3c(C)c(C)nn23)CC1 | -31.4 |
| CCCC1CCCN(C(=O)Nc2ccc(F)c(C(N)=O)c2)CC1 (stereo unspecified) | 53.8 |
| CNC(=O)C1CNCCN1C(=O)c1ccc(C(F)(F)F)nc1C (stereo unspecified) | -15.3 |
| Cc1ccsc1C(=O)N1CCCn2nnc(Cn3cccn3)c2C1 | 60.3 |
| CC(C)COc1cncc(NCc2nnc3ccccn23)n1 | 64.3 |
| CC(=O)NC1CCCN(C(=O)NCCOc2ccc3c(c2)OCO3)C1 (stereo unspecified) | 15.6 |
| O=S(=O)(N1CCOCC1)N1CCCC(c2ccccn2)C1 (stereo unspecified) | 15.99 |
| COC(=O)CCCC(=O)N1CCCCC1c1ccc(F)cc1 (stereo unspecified) | 34.1 |
| CCn1c(C)nnc1SCCNc1nc(C)ncc1S(C)(=O)=O | -22.4 |
| c1ccc(CCN2CCCC(c3ccnc4nccn34)C2)cc1 (stereo unspecified) | 39.1 |
| CCc1nc(Cn2c(=O)n(C)c3ccccc32)no1 | 45.2 |
| CNS(=O)(=O)c1ccc(F)c(C(=O)NCc2ccnc(OC)c2)c1 | 31.2 |
| COc1cc2cc3c(nc2cc1OC)OCCN(Cc1ccco1)C3 | 16.5 |
| O=C(NCC1CCOC1)N1CCN(Cc2ccc3c(c2)OCO3)CC1 (stereo unspecified) | 33.3 |
| Cc1ccc2c(n1)N(CCN(C)C)CCN(C(=O)c1cscn1)C2 | 38.1 |
| O=C(CCn1cncn1)N1CCCC(CO)(CCCc2ccccc2)C1 (stereo unspecified) | 72.3 |
| O=C([C@H]1CCS(=O)(=O)[C@@H]2CN(CCc3ccccc3)C[C@H]12)N1CCCC1 | 39.3 |
| COc1ccc(CN(C)C2CSCCSC2)c2cccnc12 | 57.4 |
| Cc1ncc(CN(C)C(=O)Nc2cccc(N3CCOC3=O)c2)s1 | 28 |
| CCN1CC[C@@]2(C(=O)N3CCOCC3)CCN(C(=O)NC)CC[C@@H]12 | -19.6 |
| CC(NCc1cccc(COC2CCCC2)c1)c1cnn(C)c1 (stereo unspecified) | -0.448 |
| Cc1ccn(-c2ccnc(N3CCN(c4ncccn4)CC3)n2)n1 | 44.9 |
| COCCC(=O)N1CCCC(c2n[nH]cc2C)C1 (stereo unspecified) | 36 |
